EP2 mod = modulators of human EP2 prostaglandin E2 receptor | P43116 | EP2-expressing cells, cAMP HTRF FRET, PGE2 co-stimulation | induction, % at 25 µM | 260,000 compounds, 0.83% hits;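 active means compounds whose cAMP rise, as percent of the full-agonist control response, exceeds 60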;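 further: rat C6 glioma line stably carrying human EP2 under a CMV promoter; the protocol text gives 20 µM as final concentration; 100% = response of wells given 1 µM PGE2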
Target sequence (P43116 whole entry, looked up): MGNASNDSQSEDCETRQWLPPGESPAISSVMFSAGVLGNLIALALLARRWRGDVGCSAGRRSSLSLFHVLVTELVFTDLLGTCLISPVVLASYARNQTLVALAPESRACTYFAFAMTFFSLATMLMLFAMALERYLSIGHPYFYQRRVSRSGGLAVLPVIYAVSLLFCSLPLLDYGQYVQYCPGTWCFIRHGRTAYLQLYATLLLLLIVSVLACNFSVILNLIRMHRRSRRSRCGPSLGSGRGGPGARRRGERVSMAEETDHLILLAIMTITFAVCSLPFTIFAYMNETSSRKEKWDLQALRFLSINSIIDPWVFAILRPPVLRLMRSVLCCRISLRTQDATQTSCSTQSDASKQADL
Efa HMGR inh = blocks class II HMG-CoA reductase of Enterococcus faecalis; purified E. faecalis HMGR, NADPH absorbance 340 nm kinetic; inhibition, % at 10 µM; 190,000 compounds, 0.41% hits;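 active means inhibition above a set limit, the median over all tested compounds plus 3 SD, cut at about 9.5% in these data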;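 further: enzyme runs in reverse so mevalonate oxidation gives rising NADPH absorbance; 0% = complete reaction with DMSO and 100% = background rate lacking mevalonate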
EP2 antag = EP2 receptor (human) inhibition; C6 glioma cells expressing human EP2, cAMP TR-FRET; cells stimulated with saturating PGE2; inhibition, % at 25 µM; AID 1422; 260,000 compounds, 0.52% hits; P43116;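 active means percent inhibition above 40 after rounding to a whole number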;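 further: rat C6 glioma host cells with rolipram phosphodiesterase inhibitor present; the protocol text gives 20 µM as final concentration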
GSH fluor = compound fluoresces at 488/530 nm on GSH beads; fluorescence (KMESF) at 10 µM; 190,000 compounds, 0.25% hits; AID 1776; GSH beads flow cytometry, compound fluorescence 488/530 nm; stronger effect = higher value; in the data active means fluorescence above about 89;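 further: glutathione beads carrying GST-tagged Bcl family fusion proteins plus one bare bead set; values are compound well signal with DMSO vehicle wells as background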
Avidin fluor = compound fluoresces at 488/530 nm on avidin beads; compound fluorescence 488/530 nm, flow cytometry; stronger effect = higher value; fluorescence (KMESF) at 10 µM; 220,000 compounds, 0.38% hits; AID 1775; in the data active means fluorescence above about 47
EP2 cAMP induct = human EP2 receptor cAMP induction, negative in counter-screens; shares compounds with EP2 mod; calls only at 20 µM (by protocol); AID 1080; C6 glioma EP2 cells, cAMP HTRF induction; plus low (about EC15) PGE2 agonist; 1,300 compounds, 47% hits;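 active means cAMP induction above 50% in the main assay while under 30% in all four parallel counter assays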;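 further: rat C6 glioma cells stably expressing human EP2 receptor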
An asterisk follows results filed as active; i = inactive; x = no result given; + = active, no number; ! = not confirmed by another sample. This is a sample that favours compounds with a hit; in the whole collection about 2.1% have one here.

SMILES | EP2 mod | Efa HMGR inh | EP2 antag | GSH fluor | Avidin fluor | EP2 cAMP induct
Cc1ccc(-c2nc(P(=O)(c3ccccc3)c3ccccc3)c(N3CCOCC3)o2)cc1 | 64.9* | -1.3 | 10.0 | 7 | 5 | i
COc1ccccc1CC(=O)N1CCC(c2c(S(C)(=O)=O)cnc3ncnn23)CC1 | -22.7 | x | x | x | x | x
C=Cn1ncc(CN(CCCN2CCOCC2)Cc2ccc(C)o2)c1C | 0.1 | x | 3.4 | x | x | x
CCc1c(C)nc2ncnn2c1Nc1ccccc1OC | -9.5 | x | 5.0 | x | x | x
CCOC(=O)c1c(NC(=O)CN(CC)CC)sc2c1CCN(C(=O)OCC)C2 | 71.6* | -1.7 | 9.4 | 50 | 10 | +
CCOC(=O)c1c(C)nc2sc3c(c2c1-c1ccc(OC)cc1)NC(c1ccccc1)NC3=O (stereo unspecified) | 51.8 | -0.5 | 9.3 | 9 | 10 | x
CC(Oc1ccccc1)C(=O)NC1C(=O)N2C1SC(C)(C)C2C(=O)O (stereo unspecified) | -5.2 | 4.5 | 6.7 | 17 | 10 | x
Cc1cc(C)c2[nH]c(=O)c(CN(CCO)C(=S)NCc3ccccc3)cc2c1 | -61.9 | x | 8.8 | x | x | x
CC(C)C(=O)N1CCC[C@H]1Cn1nc(-c2ccc3c(c2)OCCO3)ccc1=O | -34.4 | x | x | x | x | x
O=C(O)COc1cccc(NC(=O)c2ccccc2)c1 | 95.7* | -0.6 | 6.8 | 19 | 4 | +
O=c1c2ccccc2c2ccccc2c(=O)n1Cc1ccco1 | 83.5* | 1.3 | 3.6 | 19 | 34 | i
Brc1ccc(-c2ccc(/C=N/Nc3nc(N4CCOCC4)nc(N4CCOCC4)n3)o2)cc1 | 66.8* | 3.0 | 5.1 | 14 | 16 | +
Cc1cc(=O)oc(C)c1C(=O)OC(C(=O)c1ccccc1)c1ccccc1 (stereo unspecified) | 67.0* | 3.0 | 7.6 | 22 | 12 | i
COc1cc(Cn2c(-c3nonc3N)nc3ccccc32)ccc1C | 24.0 | -3.8 | 16.8 | 35 | 12 | x
CCC(=O)N1CCN(c2nc(-c3ccccc3)c3c(c2C#N)CCCC3)CC1 | 80.9* | -5.5 | 13.5 | 54 | 7 | i
Cc1[nH]nc2c1C(c1ccc(O)cc1)C1=C(CC(C)(C)CC1=O)N2 (stereo unspecified) | 23.7 | -2.4 | 5.2 | 26 | 12 | x
Cc1ccc(Nc2nc(CSc3nnc(-c4ccccc4C)n3C)cs2)cc1 | 70.8* | -3.3 | 4.2 | 16 | 6 | +
CCC(c1nnnn1C1CCCC1)N(Cc1cccs1)Cc1cc2cc(C)ccc2[nH]c1=O (stereo unspecified) | 84.1* | 0.7 | 8.6 | 10 | 10 | i
COc1cc(OC)c(C(=O)N2CCC(Cc3ccccc3)CC2)cc1OC | -62.8 | x | 5.2 | x | x | x
Cc1ccc(Cl)cc1NC(=O)CSc1nnc(-c2ccncc2)n1C1CCCCC1 | -24.5 | x | 26.6 | x | x | x
COc1cc(C)c(NC(c2ccccc2)c2ccccc2)cc1OC | 66.6* | -2.8 | 3.5 | 14 | 7 | +
Cc1cc(C)cc(N(C(=O)c2ccc(Br)o2)C2C=CS(=O)(=O)C2)c1 (stereo unspecified) | 18.5 | -0.4 | 4.0 | 14 | 9 | x
CC(C)C(=O)c1cc2c(cc1NC(=O)c1ccccc1)OCCO2 | 70.6* | -0.8 | 2.8 | 16 | 30 | +
O=C(NCCNC(=O)C1Oc2ccccc2O1)c1ccccn1 | -21.1 | x | 9.3 | x | x | x
C=CCn1c(CNC(=O)c2cccs2)nnc1SCC(=O)c1ccc(Br)cc1 | 52.0 | -2.6 | 5.3 | 14 | 32 | i
SMILES | EP2 mod | Efa HMGR inh | EP2 antag | GSH fluor | Avidin fluor | EP2 cAMP induct
Oc1c(Cl)cc(Cl)cc1Sc1cc(Cl)cc(Cl)c1O | 76.3*! | -3.1 | 21.2 | 19 | 7 | i
CCc1ccc2[nH]c(=O)c(C(c3nnnn3CC3CCCO3)N3CCCc4ccccc43)cc2c1 (stereo unspecified) | 77.0*! | -3.5 | 2.7 | 33 | 16 | +
COC(=O)c1cc(Br)c(=O)n(-c2nccs2)c1 | 65.2* | -5.5 | 24.9 | 34 | 10 | i
COc1ccccc1N1CCN(CC(=O)Nc2ccccc2-c2ccccc2)CC1 | 42.7 | x | 6.7 | x | x | x
Cn1c(=O)[nH]c(NC2CCCCC2)c(N=O)c1=O | 1.5 | -11.0 | 6.3 | 15 | 5 | x
CN(C)/C=C/c1onc(-c2c(Cl)cccc2Cl)c1C#N | 3.5 | -8.7 | 0.4 | 11 | 23 | x
O=S(Cc1cc(Sc2ccccc2)nc(-c2ccccc2)n1)c1ccccc1 (stereo unspecified) | 71.5* | 0.4 | 8.1 | 56 | 7 | +
CN(Cc1ccccc1)c1nc2c(c(=O)[nH]c(=O)n2C)n1CCO | 9.2 | x | 11.7 | x | x | x
Cc1ccc2nc(N3C(=O)C(O)=C(C(=O)c4ccco4)C3c3ccco3)sc2c1 (stereo unspecified) | 11.8 | x | 35.4 | x | x | x
O=C(CSc1nc(C23CC4CC(CC(C4)C2)C3)nc2ccccc12)N1CCOCC1 | 5.5 | x | 9.7 | x | x | x
N/C(CSc1nc(-c2ccccc2)c(-c2ccccc2)o1)=N\O | 66.8* | -0.1 | 7.2 | 17 | 27 | +
O=C(Nc1ccccc1)c1nn(-c2ccccc2)c(=O)cc1C(F)(F)F | 7.9 | -2.1 | 15.5 | 34 | 12 | x
Cc1cc2c(s1)c1cnn(CC(=O)NC(C)(C)C)c(=O)c1n2Cc1ccc(F)cc1 | 8.1 | x | x | x | x | x
CCOC(=O)c1c(NC(=O)CN2CCCCC2)sc(C)c1C | 67.0* | -1.2 | 5.8 | 15 | 9 | +
COc1cccc2[nH]c3c(N4CC(C)CC(C)C4)ncnc3c12 (stereo unspecified) | 90.0* | -5.3 | x | 9 | 20 | +
CCc1cc2cc(C)ccc2nc1SCC(=O)Nc1ccccc1C(F)(F)F | 37.0 | x | 14.4 | x | x | x
Cc1cc(C)n(-c2cc(-c3ccccc3)nc(C)n2)n1 | 68.9* | -2.4 | 13.2 | 29 | 9 | i
CC(C)CNC(=O)COC(=O)CCC(=O)c1ccc(F)cc1 | 8.9 | -3.8 | 4.7 | 13 | 7 | x
COC(=O)c1ccc(NC(=O)CSc2nnc(C)n2C)cc1 | 3.0 | x | 9.9 | x | x | x
Oc1ccc(/C=N\Nc2cc(N3CCOCC3)nc(N3CCOCC3)n2)c(O)c1 | -8.2 | -6.8 | 3.8 | 9 | 6 | x
CCOC(=O)c1c(NC(=O)CN2CCCCC2)sc2c1CCN(C(=O)OCC)C2 | 70.5* | 0.7 | x | 24 | 30 | +
Cc1cc(N2CCCCC2CCO)n2nc(-c3ccc(F)cc3)cc2n1 (stereo unspecified) | -33.5 | x | 7.2 | x | x | x
Cc1cc(SCCC(=O)O)nc2c(C)cccc12 | 82.1* | 0.1 | 12.1 | 27 | 15 | i
